# Screening results from PubChem BioAssay.
# PostGolgi ctrl = inhibits growth of the yeast control strain; inhibition, % at 10 µM; actives 5% (n = 98,000); efflux-deficient yeast background strain, growth absorbance A615, 16 h
# CYP2C19 inh = blocks human cytochrome P450 2C19; inhibition, % at 5 µM; actives 21% (n = 96,000); AID 778; CYP2C19 Supersomes, luciferin-H EGE luminescence, 30 min; P33261;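 active means CYP2C19 inhibition above a set limit at 5 µM in the primary screen, cut at about 50% in these data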;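 further: plate controls were negative control wells for no effect and 2.5 mM tranylcypromine positive control for full effect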
# Target sequence (P33261 whole entry, looked up): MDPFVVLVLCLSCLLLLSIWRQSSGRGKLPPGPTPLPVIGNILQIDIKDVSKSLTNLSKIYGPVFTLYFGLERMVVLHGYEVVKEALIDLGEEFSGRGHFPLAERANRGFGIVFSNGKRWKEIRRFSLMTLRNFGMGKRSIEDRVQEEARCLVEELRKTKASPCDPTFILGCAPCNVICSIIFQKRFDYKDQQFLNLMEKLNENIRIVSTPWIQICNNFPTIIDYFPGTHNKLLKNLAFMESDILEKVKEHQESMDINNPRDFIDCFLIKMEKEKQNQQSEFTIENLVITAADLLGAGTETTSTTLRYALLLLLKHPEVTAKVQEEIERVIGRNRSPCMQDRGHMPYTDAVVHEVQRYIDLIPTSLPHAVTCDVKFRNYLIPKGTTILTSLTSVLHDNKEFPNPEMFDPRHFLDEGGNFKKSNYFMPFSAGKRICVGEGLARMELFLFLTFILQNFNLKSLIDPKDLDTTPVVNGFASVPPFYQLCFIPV
# CYP2C9 act = activators of human CYP2C9; P11712; recombinant CYP2C9, luciferin-H conversion, luminescence; active compounds read high; factor 1 = untreated enzyme, 0 = blocked; activation factor at 5 µM; actives 1.4% (n = 96,000); AID 1024;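 active means activation factor of 2 or more for CYP2C9 at a 5 µM dose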;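 further: 0 = sulfaphenazole-blocked wells and 1 = vehicle-only wells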
# PostGolgi yeast = growth inhibition of a yeast mutant, post-Golgi transport screen; inhibition, % at 10 µM; actives 0.9% (n = 98,000); post-Golgi transport phenotypic cell assay;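 further: yeast cells grown in 1536-well plates; yeast grown about 18 h at 30C before absorbance read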
# CYP2C19 act = increases human CYP2C19 enzyme activity; recombinant CYP2C19, luciferin-H EGE luminescence; active compounds read high; 0 = fully inhibited enzyme, 1 = untreated enzyme; activation factor at 5 µM; 96,000 tested, under 10 active;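 active means activation factor of at least 2 at 5 µM in the primary screen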;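 further: 0 = wells with 2.5 mM tranylcypromine and 1 = vehicle-only wells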
# CYP2C9 inh = inhibitors of human CYP2C9; inhibition, % at 5 µM; CYP2C9 Supersomes, luciferin-H conversion, luminescence; actives 20% (n = 96,000);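 active means blocking of liver enzyme CYP2C9 beyond about 50% at 5 µM, limit read from the data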
# Starred values were filed as active, the others as inactive; / = no result given. Compounds with a hit are over-represented: about 32% of the library has one in this group of screens. Unless noted, no stated cut-off is given here; in the data, active means inhibition above about 30%; inactive means the rest.
SMILES,PostGolgi ctrl,CYP2C19 inh,CYP2C9 act,PostGolgi yeast,CYP2C19 act,CYP2C9 inh
Cc1ccc(NC(=O)CN2C(=O)N/C(=C/c3ccco3)C2=O)cc1,-8,0,0.9,7,1,13
COc1ccc(Nc2nc(N)nc(CSc3nnc(N)s3)n2)cc1,-4,8,0.7,32*,0.9,26
C/C(CCc1oc2ccccc2c1-c1ccc(C)o1)=N/O,47*,34,1.1,12,0.7,-7
CCCN1CNC(=S)N(c2cccc(C)c2C)C1,5,22,1.2,-2,0.8,-18
O=C(CSc1nnnn1C1CCCCC1)Nc1ccc2c(c1)OCO2,5,25,0.5,-2,0.8,53*
CCOC(=O)Cn1nnnc1CN(Cc1ccc(OC)cc1)Cc1cc2cc(CC)ccc2[nH]c1=O,8,97*,0,-6,0,95*
C(=C\CSc1nnnn1-c1ccccc1)/CSc1nnnn1-c1ccccc1,30,6,0.8,-12,0.9,20
COc1cc2c(cc1OC)-c1cc(N3CCCc4ccccc43)nc(=O)n1CC2,5,60*,0.3,-8,0.4,69*
CC1(C)CC(=O)C=C(Nc2ccccc2NC(=O)c2cnccn2)C1,-7,0,0.6,-4,1,42
Clc1ccc(-c2nnnn2-c2ccc(Cl)c(Cl)c2)cc1Cl,14,96*,0.5,18,0,53*
c1ccc(N2CCN(Cc3ccnc4ccccc34)CC2)cc1,4,64*,0.9,9,0.4,9
CCN(CC(=O)Nc1ccc2c(c1)OCCO2)CC(=O)Nc1cc(C)on1,6,32,0.6,-1,0.7,38
CC(CCc1ccccc1)NC(=O)C1CCN(c2nnc(-n3cccc3)s2)CC1 (stereo unspecified),1,-14,0.9,-7,1.1,12
Cc1[nH]nc2c1C1(CCN(C(=O)OCc3ccccc3)CC1)C(C#N)=C(N)O2,1,68*,0.5,4,0.3,48
Oc1ccc2ccccc2c1/C=N/Nc1nnc(-c2ncc[nH]2)c2ccccc12,39*,6,0.9,9,0.9,14
CC(=O)N(C)C1(c2nnnn2CCOC(=O)Nc2ccc(Cl)cc2)CCCCC1,1,93*,0.5,2,0.1,48
Cc1noc(/C=C/N(C)C)c1S(=O)(=O)N(C)CC(=O)N1CCc2ccccc21,7,4,0.6,4,1,39
N#Cc1nc(-c2ccc(Cl)cc2)oc1NCc1cccc2c1OCO2,9,34,0.1,-5,0.7,94*
c1ccc(-n2c(SCC3CCCCO3)nnc2-c2cccs2)cc1 (stereo unspecified),4,12,0.8,4,0.9,21
O=C(Cc1cccs1)Nc1ccc(N2CCOCC2)cc1,4,30,0.9,3,0.7,14
CCc1ccc(CNC(=O)c2cc3c(C)nc4ccccc4c3o2)cc1,29,4,0.7,-1,1,32
CN(C)c1ccnc2sc3c(=O)n(-c4ccccc4)cnc3c12,7,40,0.8,-4,0.6,20
COc1ccc(N2C(=O)C3CCCN3C2c2ccccc2)cc1 (stereo unspecified),24,4,0.9,11,1,6
CCOC(=O)Nc1cccc(Cl)c1C,17,9,1,0,0.9,-3
Cc1ccccc1Cn1cc(/C=N/n2cnnc2)c2ccccc21,28,91*,0.3,4,0.1,74*
SMILES,PostGolgi ctrl,CYP2C19 inh,CYP2C9 act,PostGolgi yeast,CYP2C19 act,CYP2C9 inh
CCC(C)NC(=O)c1ccccc1NS(=O)(=O)c1ccc(OC)c(OC)c1 (stereo unspecified),15,80*,1.4,-3,0.2,-35
Cc1ccc(Oc2ccc(Cl)cc2NC(=O)c2cnccn2)cc1,7,24,0.4,1,0.8,56*
Cc1cc(C(=O)CSc2nnc(-c3ccccc3)n2-c2ccccc2)c(C)n1-c1ncn[nH]1,-6,62*,0.4,5,0.4,58*
CCOC(=O)c1nnn(-c2nonc2N)c1COc1ccccc1,10,48,0.1,3,0.5,88*
CCOC(=O)COc1c(OC)cc(Cl)cc1C1Nc2ccccc2C(=O)N1c1cccc(C)c1 (stereo unspecified),20,95*,0.1,-12,0.1,95*
CCOC(=O)c1cc(-c2ccncc2)nc2c1c(C)nn2C,12,96*,0.5,-6,0,50*
COc1ccc2[nH]c(C)c(CCN(Cc3cccs3)C(=S)Nc3ccc(F)cc3)c2c1,23,45,0.1,-1,0.5,87*
Cc1cc(C)n2nc(CC(=O)NC3CCCCCC3)nc2n1,-7,-14,1.2,-7,1.1,-18
O=C(CSc1ccc(Cl)cc1)NCC1CCCO1 (stereo unspecified),-5,37,0.8,0,0.6,22
Cc1ccc(SCc2[nH]nc3c2C2(CCSCC2)C(C#N)=C(N)O3)cc1,18,17,0.7,1,0.8,32
CO/N=C(/c1nonc1N)N1CCN(c2ccc([N+](=O)[O-])cc2)CC1,9,3,1,-8,1,5
O=C(NCc1ccccn1)Nc1ccc2c(c1)OCO2,5,35,0.9,-7,0.6,14
CCOC(=O)c1c(NC(=O)Cc2cccs2)sc(C(=O)NC2CCCC2)c1C,-3,9,0.7,0,0.9,29
COc1ccc(CNc2cc([N+](=O)[O-])ccc2OC)cc1,14,52*,0.3,-8,0.5,75*
Cc1onc(-c2c(Cl)cccc2Cl)c1C(=O)N1CCCc2ccccc21,14,91*,0.2,14,0.1,82*
CS(=O)(=O)Nc1ccc(C(=O)N2CCCCC2)cc1,2,-17,1.1,14,1.2,-6
COCCn1nnnc1C(c1ccc(OC)c(OC)c1)N1CCc2ccccc21 (stereo unspecified),6,74*,0.3,-2,0.3,69*
C=CCn1c(C)cc(C(=O)CSc2nnc(Cc3ccccc3)o2)c1C,96*,-1,1.4,82*,1,-43
COc1ccc(N(C(=O)c2ccn[nH]2)C(C(=O)NC(C)(C)C)c2ccc(F)cc2)cc1 (stereo unspecified),8,4,1,-6,1,3
O=C(C1CCCCC1)N1CCCC(c2nc3c(nnn3Cc3ccccc3)c(=O)[nH]2)C1 (stereo unspecified),1,20,0.6,9,0.8,35
Cc1c(/C=N/NC(=O)c2ccc3c(c2)OCO3)cnn1C,6,-7,1,4,1.1,1
